These results are taken from PubChem BioAssay (NCI).

Molecules are shown by their SMILES. The panel holds about 83,000 compounds, 20% with a hit somewhere; the sample as a whole holds those more often.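 For each line, cells grew in 96-well plates with the test compound present at a single concentration for 48 hours.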 A number with no mark means an inactive call. Activity calls are given as the source filed them. How the source made its calls: active means growth percent below 10; inactive means the rest.

For this test, the system named is HL-60(TB) leukemia. Briefly: NCI-60 one-dose screen, 48 h (100 = growth as untreated, 0 = no growth, -100 = all killed). The settings on record: 10 µM unless noted.
Turning to `CCC12CCC3c4ccc(O)cc4CCC3C1CC(O)C2O` (stereo not given), the growth is 63.1%.
As to `CC[N+](C)(C)N`, the growth is 103%.
In the case of `COC(=O)c1ccc2[nH]c(O)c(C(=Nc3ccc(N(C)C(=O)CN4CCN(C)CC4)cc3)c3ccc(CCO)cc3)c2c1` it was 7.24% (active); in that of `O=C1/C(=C/c2cccc([N+](=O)[O-])c2)COc2ccc(O)c(O)c21`, -19.5% (active).
In the case of `O=C(CCc1nc(-c2cccc(Cl)c2)no1)Nc1ccccn1` it was 102%; in that of `Cc1ccc(N/N=C(/C(=O)c2ccc(Cl)cc2)c2nc(C)cc(=O)[nH]2)cc1`, 109%; in that of `COc1ccc(CCl)c(C)c1OC`, 99%.
The result for `COC(=O)c1ccc2oc(NC(=O)c3ccc(Nc4ccc([N+](=O)[O-])cc4C)c([N+](=O)[O-])c3)nc2c1` reads 99.7%; that for `CCCCn1c(=O)c2c(nc(NCCc3ccc(O)c(O)c3)n2CCC)n(CCCC)c1=O`, 60.3%; that for `COc1ccc(-c2nnc(NC(=O)CN3CCN(c4cc5c(cc4F)c(=O)c(C(=O)O)cn5C4CC4)CC3)s2)cc1OC`, 111%.
Take `Nc1cccc(Cl)c1N`: the growth was 79%.
Turning to `Cc1cc(O)c(C2=NN(c3ccc(S(N)(=O)=O)cc3)C(c3ccccc3Cl)C2)cc1Cl` (stereo not given), the growth is -30.2% (active).
In the case of `COC(=O)c1ccccc1N(C)C` it was 87.6%; in that of `O=S(=O)(Nc1ccsc1-c1nc(-c2ccccc2)no1)c1cc(Cl)cc(Cl)c1`, 119%; in that of `COc1ccc(-c2nc3sccn3c2/C=C/C(=O)c2cc(OC)c(OC)c(OC)c2)cc1OC`, 6.14% (active).
For the compound `COc1ccc(-c2csc(NC(=O)Nc3nc(-c4ccc(OC)cc4)cs3)n2)cc1`, the growth was 80.6%.
As for `O=C(Nc1cccc(-n2ccc3c(NC(=O)c4ccccc4)nccc32)c1)c1cc(N2CCOCC2)cc(C(F)(F)F)c1`, the growth was -13.1% (active).
The result for `O=C(N=Nc1c(O)[nH]c2ccccc12)Nc1ccc(Br)cc1` reads 70.2%; that for `Cc1ccc(C(=O)/C(=C\c2ccc([N+](=O)[O-])cc2)S(=O)Cc2ccc(F)cc2)cc1` (stereo not given), -7.36% (active).
Turning to `O=C1c2cccc3c(-c4ccc5c(c4)ncn5C4CCCCC4)ccc(c23)C(=O)N1c1nc2ccccc2s1`, the growth is 76%.
As to `COc1ccc(Cn2cnc3cc(C(=O)Nc4cccc5ccccc45)ccc32)c(OC)c1`, the growth is -33.3% [30 µM] (active).
As to `CC[N+](CC)=c1ccc2nc3c(cc(NCc4ccccc4)c4ccccc43)oc-2c1`, the growth was -41.2% (active).
The result for `Cn1cc(-c2csc(-c3cn(C)c4ccc(F)cc34)n2)c2cnccc21` reads -44.8% (active).
Regarding `O=C(O)C1CCC(=O)N1C(=O)OCc1ccccc1` (stereo not given), the growth was 84.1%.
Regarding `O=C1c2ccccc2C(=O)c2c1ccc1[nH]c(-c3cccs3)nc21`, the growth is 93.6%.
Take `CCC[CH2][Sn]1([CH2]CCC)[O]C2C(CO)OC(n3ccc(N)nc3=O)C2[O]1` (stereo not given): the growth was -36.6% (active).
The result for `OC(c1ccccc1)c1ccccn1` (stereo not given) reads 99.9%; that for `COc1ccc(C(=O)/C=C/c2c(C(F)(F)F)nc3sccn23)cc1OC`, -35.6% (active); that for `N#C/C(=C\c1ccc(-c2ccc(Cl)c(Cl)c2)o1)c1nc(-c2ccco2)cs1`, 103%.
For `O=C1/C(=C/c2ccccc2O)CC/C1=C\c1ccccc1O`, the growth was 11.9%.
Consider `CCOC(=O)c1c(NC(=S)Nc2ccc([N+](=O)[O-])cc2)sc2c1CCCCC2`, for which the growth is 70.5%.
As to `CCOC(=O)C1=C(c2ccccc2)N=C2SC=C(c3ccc(Cl)cc3)N2C1c1ccc(Br)cc1` (stereo not given), the growth was 55.2%.
Turning to `Cc1nc2sc(C(=O)Nc3ccccn3)c(N)c2cc1C(C)O` (stereo not given), the growth was 34.1%.
Consider `Cc1cc2nc(C(Cl)Cl)nc(-c3ccc(Cl)cc3)n2n1`, for which the growth is -8.18% (active).
On to `C=C1C(=O)O[C@H]2[C@H]1CC/C(C=Nc1c(N)cc(C(F)(F)F)cc1C(F)(F)F)=C\CC[C@@]1(C)O[C@@H]21`, for which the growth was -24.9% (active).
Turning to `CC(C)(C)c1cc(-n2c(-c3ccc(Cl)cc3)nc3cc(C(=O)Nc4ccc(Cl)cc4)ccc32)n[nH]1`, the growth was 51.3%.
On to `Oc1ccccc1C=Nc1ccccc1N=Cc1ccccc1O.[Cu+2]`, for which the growth is 55.8%.
Turning to `Cc1cccc(NCc2cn(-c3ccc(C(=O)O)cc3)nc2-c2ccc(C(=O)O)cc2)n1`, the growth was 101%.
As to `O=c1[nH][n+](-c2ccc(Cl)cc2)no1`, the growth is 24.9%.
In the case of `CCOC(=O)/C(=C/c1c(-c2ccccc2)[nH]c2ccccc12)C(=O)c1ccc(Cl)cc1` it was -10.6% (active).
